Experimental findings from publication PMC7862700, “An all-to-all approach to the identification of sequence-specific readers for epigenetic DNA modifications on cytosine” are described below.

Common to all, as to experiment: DAPPL (digital affinity profiling via proximity ligation, sequencing); 10 mM Tris-HCl pH 7.5, 50 mM NaCl, 1 mM DTT, 4% glycerol, room temperature, 30 min; GST-TFs on glutathione beads, 16-mer random dsDNA library, 0.1% formaldehyde crosslink after washing; high values mean tight binding
What all share (details): protein: recombinant; tags: N-terminal GST; dsDNA, one strand shown

For one experiment, the target named is T1, FLI1 (Homo sapiens, UniProt Q01543 1-452).
T1 sequence: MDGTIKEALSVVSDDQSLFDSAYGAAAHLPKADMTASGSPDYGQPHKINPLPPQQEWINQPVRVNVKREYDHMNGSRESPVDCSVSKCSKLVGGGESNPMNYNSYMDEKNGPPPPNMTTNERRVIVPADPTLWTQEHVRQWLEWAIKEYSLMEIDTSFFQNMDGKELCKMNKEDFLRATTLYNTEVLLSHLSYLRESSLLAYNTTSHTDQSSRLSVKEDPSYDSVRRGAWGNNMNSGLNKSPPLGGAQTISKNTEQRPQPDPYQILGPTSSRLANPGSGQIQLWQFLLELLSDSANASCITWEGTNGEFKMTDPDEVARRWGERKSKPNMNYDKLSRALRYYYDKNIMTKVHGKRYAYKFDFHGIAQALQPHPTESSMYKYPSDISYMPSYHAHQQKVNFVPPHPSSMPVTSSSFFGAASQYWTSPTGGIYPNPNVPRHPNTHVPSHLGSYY
Put shortly: (§1)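 Binding signal is defined as a hexamer's read frequency for one factor over its frequency for the tag-only sample. To obtain reads, GST-fused human transcription factors were expressed in yeast, captured on glutathione beads, barcoded with DNA and pooled with that sample. Pools met 200 nmole of a 16-mer random double-stranded DNA library in Tris/NaCl/DTT/glycerol buffer for 30 min at room temperature before washing, 0.1% formaldehyde crosslinking, proximity ligation (BsaI/T4 ligase, 1 h, 37 °C), PCR and Illumina NextSeq500 sequencing.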

The target of a further experiment is T2, ELK1 (Homo sapiens, UniProt P19419 1-428).
T2 sequence: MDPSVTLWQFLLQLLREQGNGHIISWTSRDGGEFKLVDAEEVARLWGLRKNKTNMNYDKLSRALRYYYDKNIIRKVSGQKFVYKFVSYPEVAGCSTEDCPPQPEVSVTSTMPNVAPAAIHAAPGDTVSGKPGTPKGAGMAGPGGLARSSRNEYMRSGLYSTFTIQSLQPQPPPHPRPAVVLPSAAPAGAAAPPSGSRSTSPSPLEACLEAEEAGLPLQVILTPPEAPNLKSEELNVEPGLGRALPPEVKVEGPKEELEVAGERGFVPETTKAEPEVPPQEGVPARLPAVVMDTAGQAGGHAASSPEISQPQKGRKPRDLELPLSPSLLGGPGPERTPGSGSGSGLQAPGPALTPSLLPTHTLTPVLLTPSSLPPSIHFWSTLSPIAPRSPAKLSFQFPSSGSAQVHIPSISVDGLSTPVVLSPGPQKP
Summed up:
as §1

Another experiment concerns the target T3, GABPA (Homo sapiens, UniProt Q06546 1-454).
T3 sequence: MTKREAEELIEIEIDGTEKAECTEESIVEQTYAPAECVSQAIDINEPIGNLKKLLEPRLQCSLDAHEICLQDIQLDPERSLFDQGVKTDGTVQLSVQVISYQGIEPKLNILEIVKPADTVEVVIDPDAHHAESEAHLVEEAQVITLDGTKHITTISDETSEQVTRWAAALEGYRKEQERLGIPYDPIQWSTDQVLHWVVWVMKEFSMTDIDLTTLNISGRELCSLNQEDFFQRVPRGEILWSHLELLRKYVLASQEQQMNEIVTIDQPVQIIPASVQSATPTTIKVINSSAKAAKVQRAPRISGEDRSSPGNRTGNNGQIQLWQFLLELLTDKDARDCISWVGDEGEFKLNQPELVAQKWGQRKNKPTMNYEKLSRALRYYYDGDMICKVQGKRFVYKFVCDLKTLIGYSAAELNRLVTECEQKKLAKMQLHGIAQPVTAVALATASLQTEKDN
Summed up: as §1

The target in the next experiment is T4, ERG (Homo sapiens, UniProt P11308 1-479).
T4 sequence: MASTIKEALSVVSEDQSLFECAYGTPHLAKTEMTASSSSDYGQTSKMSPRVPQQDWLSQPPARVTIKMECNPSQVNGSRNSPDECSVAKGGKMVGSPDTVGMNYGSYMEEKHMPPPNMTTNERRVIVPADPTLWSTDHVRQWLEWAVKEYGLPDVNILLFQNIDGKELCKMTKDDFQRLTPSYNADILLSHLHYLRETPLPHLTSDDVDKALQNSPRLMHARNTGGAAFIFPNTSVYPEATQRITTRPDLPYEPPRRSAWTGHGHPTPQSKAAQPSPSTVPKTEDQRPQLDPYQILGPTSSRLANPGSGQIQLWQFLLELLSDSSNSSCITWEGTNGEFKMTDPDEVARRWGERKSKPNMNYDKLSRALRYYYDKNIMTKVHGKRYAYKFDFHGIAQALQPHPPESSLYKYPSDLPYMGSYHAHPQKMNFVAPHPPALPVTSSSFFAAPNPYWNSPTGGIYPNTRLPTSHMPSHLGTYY
Put shortly: as §1

The target of another experiment is ELF1 (Homo sapiens, UniProt P32519 1-619). Summed up: as §1
A further experiment addresses T5, EHF (Homo sapiens, UniProt Q9NZC4 1-300).
T5 sequence: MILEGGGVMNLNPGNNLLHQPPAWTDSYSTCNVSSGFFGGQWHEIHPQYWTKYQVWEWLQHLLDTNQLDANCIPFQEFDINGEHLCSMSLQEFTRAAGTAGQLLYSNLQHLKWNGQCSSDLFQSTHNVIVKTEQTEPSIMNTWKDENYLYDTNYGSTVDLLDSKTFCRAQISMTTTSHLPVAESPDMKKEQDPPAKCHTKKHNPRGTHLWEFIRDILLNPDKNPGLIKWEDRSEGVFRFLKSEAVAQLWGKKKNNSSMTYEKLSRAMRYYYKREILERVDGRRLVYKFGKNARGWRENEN
Put shortly: as §1

In a further experiment the target is SPI1 (Homo sapiens, UniProt P17947 1-270). Summed up: as §1
The target in a further experiment is SPIB (Homo sapiens, UniProt Q01892 1-262). Put shortly: as §1
The target in the next experiment is T6, ELK3 (Homo sapiens, UniProt P41970 1-407).
T6 sequence: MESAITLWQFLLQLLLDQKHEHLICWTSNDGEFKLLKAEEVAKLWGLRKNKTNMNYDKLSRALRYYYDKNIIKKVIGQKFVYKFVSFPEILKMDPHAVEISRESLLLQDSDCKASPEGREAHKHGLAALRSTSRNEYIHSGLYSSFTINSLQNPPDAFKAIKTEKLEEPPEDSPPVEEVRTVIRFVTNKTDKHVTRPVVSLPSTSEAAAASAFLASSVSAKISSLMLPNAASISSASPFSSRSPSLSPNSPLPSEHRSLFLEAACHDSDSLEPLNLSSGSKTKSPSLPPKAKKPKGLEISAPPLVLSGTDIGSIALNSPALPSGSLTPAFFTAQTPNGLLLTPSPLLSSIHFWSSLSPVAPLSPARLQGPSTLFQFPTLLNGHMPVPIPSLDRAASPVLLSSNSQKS
Put shortly:
as §1

Another experiment addresses T7, FEV (Homo sapiens, UniProt Q99581 1-238).
T7 sequence: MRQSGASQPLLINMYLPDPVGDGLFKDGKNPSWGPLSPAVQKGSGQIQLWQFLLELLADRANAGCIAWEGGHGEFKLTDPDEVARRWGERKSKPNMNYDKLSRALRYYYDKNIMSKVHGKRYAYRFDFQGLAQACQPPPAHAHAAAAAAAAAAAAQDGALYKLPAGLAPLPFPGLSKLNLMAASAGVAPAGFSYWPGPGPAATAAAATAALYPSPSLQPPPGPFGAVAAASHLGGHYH
Summed up: as §1

In a further experiment the target is ETV5 (Homo sapiens, UniProt P41161 1-510). Put shortly:
as §1

Another experiment has as its target T8, SPIC (Homo sapiens, UniProt Q8N5J4 1-248).
T8 sequence: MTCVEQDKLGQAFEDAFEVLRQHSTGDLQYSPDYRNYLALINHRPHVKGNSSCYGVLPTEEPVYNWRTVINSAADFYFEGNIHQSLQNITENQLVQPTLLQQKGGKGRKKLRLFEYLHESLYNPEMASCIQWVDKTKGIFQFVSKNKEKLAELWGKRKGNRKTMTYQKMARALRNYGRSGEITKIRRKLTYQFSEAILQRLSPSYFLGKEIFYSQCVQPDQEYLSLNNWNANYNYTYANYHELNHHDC
Put shortly: as §1

The next experiment has as its target ELF4 (Homo sapiens, UniProt Q99607 1-663). Summed up: as §1
The next experiment addresses T9, ELK4 (Homo sapiens, UniProt P28324-2 1-405).
T9 sequence: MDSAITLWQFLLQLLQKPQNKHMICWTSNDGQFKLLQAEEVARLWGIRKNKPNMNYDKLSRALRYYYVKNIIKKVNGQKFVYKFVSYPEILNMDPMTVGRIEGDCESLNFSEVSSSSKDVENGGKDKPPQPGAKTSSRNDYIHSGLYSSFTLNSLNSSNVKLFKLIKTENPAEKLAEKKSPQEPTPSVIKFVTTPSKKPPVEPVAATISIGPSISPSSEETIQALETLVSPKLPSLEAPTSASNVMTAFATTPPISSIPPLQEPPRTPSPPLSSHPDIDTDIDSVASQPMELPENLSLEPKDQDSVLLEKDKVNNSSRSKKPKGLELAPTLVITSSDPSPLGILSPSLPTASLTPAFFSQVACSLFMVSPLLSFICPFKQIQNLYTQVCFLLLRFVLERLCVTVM
Put shortly:
as §1

In a further experiment the target is T10, ETV2 (Homo sapiens, UniProt O00321 1-342).
T10 sequence: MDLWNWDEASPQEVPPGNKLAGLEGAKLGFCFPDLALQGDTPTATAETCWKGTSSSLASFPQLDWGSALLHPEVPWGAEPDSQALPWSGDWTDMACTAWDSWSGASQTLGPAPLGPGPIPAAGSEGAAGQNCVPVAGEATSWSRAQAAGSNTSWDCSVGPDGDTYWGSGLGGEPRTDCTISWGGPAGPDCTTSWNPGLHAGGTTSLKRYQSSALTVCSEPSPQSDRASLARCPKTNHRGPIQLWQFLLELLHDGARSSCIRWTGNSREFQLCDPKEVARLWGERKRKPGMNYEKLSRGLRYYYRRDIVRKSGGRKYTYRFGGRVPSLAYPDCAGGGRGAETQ
Summed up:
as §1

The next experiment concerns the target T11, ELF3 (Homo sapiens, UniProt P78545 1-371).
T11 sequence: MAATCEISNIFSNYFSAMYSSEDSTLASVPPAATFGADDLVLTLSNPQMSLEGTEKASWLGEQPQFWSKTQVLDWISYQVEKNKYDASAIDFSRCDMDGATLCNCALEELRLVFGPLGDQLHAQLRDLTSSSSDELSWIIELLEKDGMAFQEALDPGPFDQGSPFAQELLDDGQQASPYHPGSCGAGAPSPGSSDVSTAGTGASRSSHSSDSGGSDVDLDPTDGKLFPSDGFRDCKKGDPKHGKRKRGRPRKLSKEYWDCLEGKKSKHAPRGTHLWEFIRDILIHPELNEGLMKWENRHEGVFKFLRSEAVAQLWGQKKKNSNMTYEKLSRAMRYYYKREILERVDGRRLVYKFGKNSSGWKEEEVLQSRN
Summed up:
as §1

Another experiment deals with ETV1 (Homo sapiens, UniProt P50549 1-477). Put shortly: as §1
Sequence of ETV1 (P50549 whole entry): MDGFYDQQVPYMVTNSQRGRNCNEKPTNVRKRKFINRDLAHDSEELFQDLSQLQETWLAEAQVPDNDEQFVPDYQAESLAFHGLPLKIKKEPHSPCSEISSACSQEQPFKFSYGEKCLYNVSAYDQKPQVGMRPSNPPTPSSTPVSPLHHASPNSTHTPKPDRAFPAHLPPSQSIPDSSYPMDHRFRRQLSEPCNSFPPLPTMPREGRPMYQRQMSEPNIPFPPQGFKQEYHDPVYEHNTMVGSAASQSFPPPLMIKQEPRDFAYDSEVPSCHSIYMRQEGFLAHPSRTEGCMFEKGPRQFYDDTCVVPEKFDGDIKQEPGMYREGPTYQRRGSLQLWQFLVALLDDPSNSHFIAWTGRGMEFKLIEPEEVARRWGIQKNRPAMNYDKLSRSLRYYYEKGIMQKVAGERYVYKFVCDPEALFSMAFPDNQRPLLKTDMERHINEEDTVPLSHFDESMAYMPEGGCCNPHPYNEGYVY

Sequence of SPIB (Q01892 whole entry): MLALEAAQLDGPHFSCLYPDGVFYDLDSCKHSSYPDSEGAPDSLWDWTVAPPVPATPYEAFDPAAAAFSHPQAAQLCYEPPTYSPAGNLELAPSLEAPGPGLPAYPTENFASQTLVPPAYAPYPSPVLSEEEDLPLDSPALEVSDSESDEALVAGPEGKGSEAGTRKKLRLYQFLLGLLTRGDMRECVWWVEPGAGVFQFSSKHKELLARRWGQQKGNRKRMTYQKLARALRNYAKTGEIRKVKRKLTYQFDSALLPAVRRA
Sequence of ETV5 (P41161 whole entry): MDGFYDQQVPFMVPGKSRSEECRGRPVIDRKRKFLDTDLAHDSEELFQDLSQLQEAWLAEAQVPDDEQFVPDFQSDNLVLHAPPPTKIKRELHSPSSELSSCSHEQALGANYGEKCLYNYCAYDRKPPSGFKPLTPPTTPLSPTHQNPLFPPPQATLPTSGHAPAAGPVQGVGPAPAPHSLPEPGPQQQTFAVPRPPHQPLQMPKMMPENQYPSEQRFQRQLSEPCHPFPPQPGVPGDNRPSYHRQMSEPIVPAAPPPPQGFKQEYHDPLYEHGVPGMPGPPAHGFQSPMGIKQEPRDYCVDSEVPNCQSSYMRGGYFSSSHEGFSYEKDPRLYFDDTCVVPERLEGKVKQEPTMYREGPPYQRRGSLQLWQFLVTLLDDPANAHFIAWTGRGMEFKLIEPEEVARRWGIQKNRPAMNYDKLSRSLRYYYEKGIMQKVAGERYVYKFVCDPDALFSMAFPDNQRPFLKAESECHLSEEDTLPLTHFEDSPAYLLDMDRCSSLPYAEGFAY
Sequence of ELF1 (P32519 whole entry): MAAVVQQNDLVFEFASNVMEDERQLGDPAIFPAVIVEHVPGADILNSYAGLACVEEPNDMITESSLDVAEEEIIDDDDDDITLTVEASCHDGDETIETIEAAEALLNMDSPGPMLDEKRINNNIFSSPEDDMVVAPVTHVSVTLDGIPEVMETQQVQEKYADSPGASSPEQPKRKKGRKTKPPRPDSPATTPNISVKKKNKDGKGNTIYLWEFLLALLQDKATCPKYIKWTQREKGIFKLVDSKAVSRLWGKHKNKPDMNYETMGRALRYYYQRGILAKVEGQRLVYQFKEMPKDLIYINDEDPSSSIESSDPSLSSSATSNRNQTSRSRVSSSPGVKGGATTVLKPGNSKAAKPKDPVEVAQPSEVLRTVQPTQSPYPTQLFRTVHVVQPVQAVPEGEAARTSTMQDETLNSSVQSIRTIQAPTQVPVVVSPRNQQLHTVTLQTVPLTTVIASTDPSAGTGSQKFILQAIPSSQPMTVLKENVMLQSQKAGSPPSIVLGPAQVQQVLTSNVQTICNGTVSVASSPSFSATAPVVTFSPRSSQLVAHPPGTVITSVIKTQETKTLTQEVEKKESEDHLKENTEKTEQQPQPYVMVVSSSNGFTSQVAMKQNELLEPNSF
Sequence of ELF4 (Q99607 whole entry): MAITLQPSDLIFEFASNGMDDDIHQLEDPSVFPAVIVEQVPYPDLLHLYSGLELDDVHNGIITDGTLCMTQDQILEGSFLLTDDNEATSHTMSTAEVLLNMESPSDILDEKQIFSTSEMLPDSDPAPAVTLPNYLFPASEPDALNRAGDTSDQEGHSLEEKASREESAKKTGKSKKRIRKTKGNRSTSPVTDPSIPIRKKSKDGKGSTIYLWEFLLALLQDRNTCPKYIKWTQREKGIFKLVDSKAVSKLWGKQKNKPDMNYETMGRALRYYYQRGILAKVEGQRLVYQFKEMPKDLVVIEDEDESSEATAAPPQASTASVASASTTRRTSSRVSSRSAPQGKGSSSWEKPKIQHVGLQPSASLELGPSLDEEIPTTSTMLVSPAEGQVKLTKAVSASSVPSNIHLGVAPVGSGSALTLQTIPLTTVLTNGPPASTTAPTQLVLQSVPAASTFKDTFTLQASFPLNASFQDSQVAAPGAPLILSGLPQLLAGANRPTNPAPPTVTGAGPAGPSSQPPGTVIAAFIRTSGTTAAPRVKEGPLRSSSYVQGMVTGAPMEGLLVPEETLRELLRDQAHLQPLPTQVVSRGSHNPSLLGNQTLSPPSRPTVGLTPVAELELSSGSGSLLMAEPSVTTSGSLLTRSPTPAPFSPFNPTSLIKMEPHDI

TACAAC: the binding signal with FLI1 was 1.16 fold enrichment (6-mer frequency, TF over GST control); in the experiment with ELK1, 1.17 fold enrichment (6-mer frequency, TF over GST control); with GABPA it was 1.16 fold enrichment (6-mer frequency, TF over GST control); with ERG, 1.14 fold enrichment (6-mer frequency, TF over GST control); in the experiment with ELF1, 1.16 fold enrichment (6-mer frequency, TF over GST control); with EHF, 1.14 fold enrichment (6-mer frequency, TF over GST control). Also, the binding signal with SPI1 was 1.08 fold enrichment (6-mer frequency, TF over GST control); in the experiment with SPIB it was 1.18 fold enrichment (6-mer frequency, TF over GST control); with ELK3, 1.23 fold enrichment (6-mer frequency, TF over GST control); with FEV, 1.17 fold enrichment (6-mer frequency, TF over GST control); with ETV5, 1.13 fold enrichment (6-mer frequency, TF over GST control); in the experiment with SPIC, 1.22 fold enrichment (6-mer frequency, TF over GST control). Also, the binding signal was 1.11 fold enrichment (6-mer frequency, TF over GST control) with ELF4; 1.07 fold enrichment (6-mer frequency, TF over GST control) with ELK4; 1.09 fold enrichment (6-mer frequency, TF over GST control) with ETV2; 1.02 fold enrichment (6-mer frequency, TF over GST control) with ELF3; 1.13 fold enrichment (6-mer frequency, TF over GST control) with ETV1.
